Screening results: PubChem, National Center for Advancing Translational Sciences (NCATS)
Sampled rows, rich in hits. Any-hit rate of the full collection: about 11%.
IMPase cell inh: IMPase inhibition in cells. P97697. CHO-M1 cells, IP1 accumulation, HTRF TR-FRET ratio. inhibition (IP1 accumulation), % at 46.1 µM. 120,000 tested, under 10 active. AID 901; active means well fitted curve in the direction sought with a large enough effect in the signal ratio, not every such curve was filed as active; inconclusive means small, poorly fitted or top-dose-only effect, or a change in a side signal; inactive means no such curve, though single readings can be large or run the other way; the % refers to the signal ratio;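 further: cells stimulated with carbachol in lithium chloride buffer; plate controls were DMSO basal wells for no effect and reference inhibitor wells for full effect; higher means more IMPase inhibition seen as more IP1 and lower FRET ratio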
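CHO-M1, 2000 cells/well, cultured 16–30 h; cpd up to 46 uM; carbachol (50 uM solution, stimulation buffer w/ 50 mM LiCl, pH 7.4), 30 min 37C; IP-One TR-FRET, 10 min RT; Ex 320/Em 665, 620; Hill-fit AC50.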
PNC inhibitor: inhibitors of perinucleolar compartment assembly; PC3M PTB-GFP, PNC prevalence imaging, 16 h; active compounds read low; activity change (PNC), negative = inhibition, % at 10 µM; hit rate 3.1% among 140,000;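 active means readout at or below -70, meaning at least 70% loss of cells showing the perinucleolar compartment, a nuclear body marking cancer cells; inconclusive means readout between -30 and a set limit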;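 further: plate controls were DMSO wells for no effect and camptothecin positive control wells for full effect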
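Compounds are pinned in duplicate onto adhered PC3M cells stably expressing GFP-tagged PTB and incubated 16 h at 37 C. Cells are then fixed, nuclei stained with Hoechst, and PNC-positive cells counted.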
ALDH1A1 block: inhibitors of human aldehyde dehydrogenase 1A1; P00352; Purified ALDH1A1, NADH fluorescence, propionaldehyde substrate; Potency, µM (doses to about 75.3 µM), for the others: at the highest dose activity, negative = inhibition, most hits filed as inhibitors; hit rate 7.3% among 220,000; AID 1030;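 further: potency means the concentration at half of the fitted maximal effect; plate controls were no enzyme wells and a reference inhibitor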
Target sequence (P00352 whole entry, looked up): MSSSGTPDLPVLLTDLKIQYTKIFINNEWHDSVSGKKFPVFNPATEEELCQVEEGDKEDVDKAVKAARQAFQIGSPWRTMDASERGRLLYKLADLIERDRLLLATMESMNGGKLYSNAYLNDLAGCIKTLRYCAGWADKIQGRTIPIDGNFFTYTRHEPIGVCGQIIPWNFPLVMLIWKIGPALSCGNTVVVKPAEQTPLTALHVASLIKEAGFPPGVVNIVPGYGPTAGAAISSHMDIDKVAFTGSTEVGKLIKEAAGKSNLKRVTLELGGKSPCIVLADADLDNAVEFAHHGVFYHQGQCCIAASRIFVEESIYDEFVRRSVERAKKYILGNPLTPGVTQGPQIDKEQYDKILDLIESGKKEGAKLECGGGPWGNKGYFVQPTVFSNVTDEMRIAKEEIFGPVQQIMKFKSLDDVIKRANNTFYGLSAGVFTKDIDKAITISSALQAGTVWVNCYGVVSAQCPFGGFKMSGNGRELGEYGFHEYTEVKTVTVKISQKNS
HPGD block: inhibitors of human 15-hydroxyprostaglandin dehydrogenase (HPGD); hit rate 4.3% among 150,000; Potency, µM, inactives show at the top dose activity change, negative = inhibition, most hits filed as inhibitors; purified HPGD, NADH fluorescence kinetic, PGE2 substrate; further: potency means the concentration at half of the fitted maximal effect
Target sequence (P15428 whole entry, looked up): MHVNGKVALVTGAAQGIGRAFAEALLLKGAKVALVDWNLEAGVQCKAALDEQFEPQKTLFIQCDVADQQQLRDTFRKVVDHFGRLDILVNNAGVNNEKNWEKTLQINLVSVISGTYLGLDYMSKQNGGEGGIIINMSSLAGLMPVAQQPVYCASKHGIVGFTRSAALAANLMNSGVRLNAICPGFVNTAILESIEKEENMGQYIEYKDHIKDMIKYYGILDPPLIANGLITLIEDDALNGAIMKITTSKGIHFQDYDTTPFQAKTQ
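20 nM HPGD preincubated 15 min at room temperature with compound in 50 mM Tris-HCl pH 8, 0.01% Tween 20. Started with 1 mM NAD+ and 30 uM prostaglandin E2; NADH fluorescence (360/450 nm) read 5 times over 30-s intervals, last minus first.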
IMPase Li inh: cell-permeable IMPase inhibitors with lithium potentiation | CHO-M1 cells, IP1 TR-FRET (IP-One), carbachol + lithium | hit rate 0.35% among 210,000 | Potency, µM (top dose mostly 59.4 µM), without a hit: at the highest dose activity, negative = IMPase inhibition, usual class: inhibitors | AID 1457; active means well fitted inhibition curve with a large enough effect; inconclusive means small, poorly fitted or top-dose-only effect; inactive means no such curve, though single readings can be large or run the other way;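 further: IP1 builds up when IMPase is blocked and the TR-FRET signal falls; potency means the concentration at half of the fitted maximal effect; plate controls were basal vehicle for no effect and high inhibitor control for full effect; nearly all actives have a fitted effect of over 50% in size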
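Lithium-sensitised IP1 accumulation assay; M1-expressing CHO cells treated 30 min at 37C with compound. Competitive antibody detection by time-resolved FRET followed a 10 min room-temperature lysis step.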
Starred values were filed as active, the others as inactive; ! = not confirmed by another sample; [ ] = remark or other dose. Unless noted, the call rests on the fitted dose curve; in most records, active means well fitted inhibition curve with a large enough effect (not every such curve was filed as active); inconclusive means small, poorly fitted or top-dose-only effect, or another doubt; inactive means no such curve, though single readings can be large or run the other way. Unless noted, on the % scale 0 is the no-effect control and ±100 the full control effect.

What do the screens show for `Cc1nc(NC2CCCCC2)c2nc(-c3ccccc3)n(CCCN3CCCCC3C)c2n1` (centres undefined)?
ALDH1A1 block: inconclusive; HPGD block: inconclusive; IMPase Li inh: 7.1%

What do the screens show for `Cc1ccc(NC(=O)c2cn(CCC#N)nc2-c2cccs2)c([N+](=O)[O-])c1`?
IMPase cell inh: -10.7; PNC inhibitor: -112.5*; ALDH1A1 block: inconclusive; HPGD block: -23.0%; IMPase Li inh: 7.1%

What do the screens show for `C[C@H](Br)C(=O)Nc1ccc(C(=O)O)c(O)c1`?
ALDH1A1 block: -4.9%[13.5 µM]; HPGD block: -8.2%; IMPase Li inh: -0.6%

What do the screens show for `CCCOC(=O)c1ccc(NS(=O)(=O)c2cccs2)cc1`?
IMPase cell inh: 3.3; PNC inhibitor: inconclusive; ALDH1A1 block: inconclusive; HPGD block: 17.8µM*; IMPase Li inh: -10.0%[38.3 µM]

How did COc1ccc(-n2c(SCC(=O)N3CCCC3)nc3ccccc3c2=O)cc1 do in these assays?
ALDH1A1 block: 27.6%; IMPase Li inh: 7.7%

What do the screens show for `COC(=O)c1ccc(C(=O)OC)c(NC(=O)COc2ccccc2OC)c1`?
IMPase cell inh: 10.5; PNC inhibitor: 8.5; ALDH1A1 block: 12.6µM*; HPGD block: -22.3%; IMPase Li inh: -1.8%[38.3 µM]

Results for Cc1cccc(NC(=O)CSc2nnc(CNC(=O)c3ccc(S(=O)(=O)N(C)C)cc3)n2-c2cccc(C)c2)c1 ?
PNC inhibitor: 27.5; ALDH1A1 block: inconclusive; HPGD block: -7.2%; IMPase Li inh: 9.9%

Results for O=C(NCc1ccco1)C(c1ccccc1)N(C(=O)Cc1cccs1)c1ccccc1F (centres undefined) ?
IMPase cell inh: 6.7; PNC inhibitor: -29.6; ALDH1A1 block: -2.9%; HPGD block: -11.5%; IMPase Li inh: 22.2%[38.3 µM]

What do the screens show for `CCCCC(CC)C(=O)N1CCN(C(=O)c2ccco2)CC1` (centres undefined)?
ALDH1A1 block: 25.1µM*; IMPase Li inh: 2.8%

What do the screens show for `O=C(O)c1[nH]c2ccc(Br)cc2c1CCN1C(=O)c2cccc([N+](=O)[O-])c2C1=O`?
ALDH1A1 block: 31.6µM*

What do the screens show for `Cc1cccc(CNc2ccnc(-c3ccccc3Cl)n2)c1`?
ALDH1A1 block: -1.4%; IMPase Li inh: 7.5%

How did COc1ccccc1CN1CCC2(CC1)CCN(C(=O)c1cccn1C)CC2 do in these assays?
ALDH1A1 block: -4.6%; HPGD block: -5.1%; IMPase Li inh: 30.2%

Results for C=CCSC1=C(C#N)C2(CCCCC2)C(C#N)C(=O)N1 (centres undefined) ?
IMPase cell inh: -6.1; PNC inhibitor: 30.2; ALDH1A1 block: 2.51µM*; HPGD block: -22.1%; IMPase Li inh: 5.4%[38.3 µM]

How did c1ccc(-c2nnc3n2CCCC3)cc1 do in these assays?
IMPase cell inh: -10.0; PNC inhibitor: inconclusive; ALDH1A1 block: 1.7%; HPGD block: 14.1µM*; IMPase Li inh: -2.3%[38.3 µM]

How did Cn1c(SCC(=O)N2c3ccccc3CCc3ccccc32)nnc1-c1cc2ccccc2cc1O do in these assays?
IMPase cell inh: -5.5; PNC inhibitor: -4.4; ALDH1A1 block: inconclusive; HPGD block: -3.0%; IMPase Li inh: 5.4%

What do the screens show for `O=C(CSc1nnnn1C1CCCCC1)Nc1ccccc1N1CCOCC1`?
ALDH1A1 block: 28.2µM*; IMPase Li inh: 1.4%

What do the screens show for `CCOCCCNC(=O)c1cn(CC(C)C)c(=O)c2cc(OC)c(OC)cc12`?
IMPase cell inh: 2.8; PNC inhibitor: 2.7; ALDH1A1 block: 20µM*; HPGD block: -17.0%; IMPase Li inh: 13.7%[38.3 µM]

How did CCCN1C(=O)C(O)(CC(=O)c2ccc(OC)c(OC)c2)c2ccccc21 (centres undefined) do in these assays?
IMPase cell inh: 1.3

How did CCOC(=O)c1ccc(N2C(=O)C3CC=CCC3C2=O)cc1 (centres undefined) do in these assays?
IMPase cell inh: 2.3; PNC inhibitor: 60.3; ALDH1A1 block: -3.5%; HPGD block: -7.9%; IMPase Li inh: 25.7%[38.3 µM]

How did CCCCCOc1ccc(CSC(=N)N)cc1[N+](=O)[O-] do in these assays?
IMPase cell inh: 2.5; PNC inhibitor: inconclusive; ALDH1A1 block: -4.0%; HPGD block: 1.1%; IMPase Li inh: 13.5%[38.3 µM]

Results for C#CC(=O)N(c1cccc(OC)c1)C(C(=O)NC1CCCC1)c1cccs1 (centres undefined) ?
IMPase cell inh: 23.2; PNC inhibitor: 4.0; ALDH1A1 block: 15.8µM*; HPGD block: inconclusive; IMPase Li inh: 23.2%[38.3 µM]

What do the screens show for `COc1ccc(OC)c(C2=Nn3c(nnc3-c3ccncc3)SC2)c1`?
ALDH1A1 block: 0.7%; HPGD block: -12.4%

Results for O=C(Nc1nc2ccc(S(=O)(=O)N3CCCCC3)cc2s1)C1CCCO1 (centres undefined) ?
IMPase cell inh: 0.5; PNC inhibitor: 15.2; ALDH1A1 block: inconclusive; HPGD block: -5.8%; IMPase Li inh: 16.6%[38.3 µM]

How did CC1=CC2=NC(=O)/C(=C\c3ccc(OC(=O)c4ccco4)cc3)C(=N)N2O1 do in these assays?
ALDH1A1 block: inconclusive; IMPase Li inh: -5.1%

How did Cc1csc(NC(=O)c2cc(C)oc2C)n1 do in these assays?
IMPase cell inh: 2.0; PNC inhibitor: -11.3; ALDH1A1 block: -2.0%; HPGD block: 17.8µM*; IMPase Li inh: -7.2%[38.3 µM]

What do the screens show for `Cc1c(NS(=O)(=O)c2ccccc2)cc(Cl)c(O)c1C`?
IMPase cell inh: -2.6; PNC inhibitor: -8.0; ALDH1A1 block: 22.4µM*; HPGD block: 31.6µM*; IMPase Li inh: 14.6%[38.3 µM]

Results for O=C(CSc1ncn[nH]1)NC12CC3CC(CC(C3)C1)C2 ?
IMPase cell inh: -1.2; PNC inhibitor: 32.3; ALDH1A1 block: -14.8%; HPGD block: -17.9%; IMPase Li inh: 20.4%[38.3 µM]

What do the screens show for `C/C(=N/NC(=O)Cc1ccccc1)c1ccc(C)s1`?
PNC inhibitor: 41.8; ALDH1A1 block: 4.1%; HPGD block: -9.7%; IMPase Li inh: 2.5%

Results for COc1ccc(C(=O)n2nc(-c3ccco3)nc2SC)cc1OC ?
IMPase cell inh: -5.3; PNC inhibitor: -26.6; ALDH1A1 block: 28.2µM*; HPGD block: inconclusive; IMPase Li inh: 25.5%[38.3 µM]

How did O=C(O)CC/C(=C\c1ccc(N2CCOCC2)c([N+](=O)[O-])c1)c1nc2ccccc2s1 do in these assays?
ALDH1A1 block: 6.31µM*; IMPase Li inh: -3.3%

How did Cc1ccc(CCC(=O)Nc2nccs2)o1 do in these assays?
IMPase cell inh: -1.9; PNC inhibitor: 43.8; ALDH1A1 block: inconclusive; HPGD block: 28.2µM*; IMPase Li inh: -8.1%[38.3 µM]

Results for Cc1cc(C)c(C#N)c(SCc2ccc(C#N)cc2)n1 ?
IMPase cell inh: 4.9; PNC inhibitor: -2.6; ALDH1A1 block: 18.5%; HPGD block: -5.3%; IMPase Li inh: 18.7%[38.3 µM]
